Rows were chosen to be rich in hits. Some 3.5% of all compounds tested hit in one or more screens of this group.
GPR151 ag: activates the human receptor GPR151 | Q8TDV0 | PathHunter beta-arrestin GPR151 cells, luminescence | activation, % at 11.2 µM | 650,000 compounds, 1% hits | AID 1508602; in the data active = activation above about 4.9%
FBW7 activator: human FBW7 E3 ligase activation, primary screen; Q969H0; AlphaScreen FBW7–phospho-cyclin E peptide binding, activator screen; normalized activity (activation), % at 26.1 µM; 650,000 compounds, 0.13% hits; in the data active = normalized activity above about 1.9%;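 also: purified mutant Fbw7 with reduced substrate affinity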
MITF inh: human MITF inhibition, primary screen. O75030. AlphaScreen MITF homodimerization, bead proximity signal. inhibition, % at 2.6 µM. 650,000 compounds, 0.91% hits. AID 1259374; in the data active = inhibition above about 50%
Target sequence (O75030 whole entry, looked up): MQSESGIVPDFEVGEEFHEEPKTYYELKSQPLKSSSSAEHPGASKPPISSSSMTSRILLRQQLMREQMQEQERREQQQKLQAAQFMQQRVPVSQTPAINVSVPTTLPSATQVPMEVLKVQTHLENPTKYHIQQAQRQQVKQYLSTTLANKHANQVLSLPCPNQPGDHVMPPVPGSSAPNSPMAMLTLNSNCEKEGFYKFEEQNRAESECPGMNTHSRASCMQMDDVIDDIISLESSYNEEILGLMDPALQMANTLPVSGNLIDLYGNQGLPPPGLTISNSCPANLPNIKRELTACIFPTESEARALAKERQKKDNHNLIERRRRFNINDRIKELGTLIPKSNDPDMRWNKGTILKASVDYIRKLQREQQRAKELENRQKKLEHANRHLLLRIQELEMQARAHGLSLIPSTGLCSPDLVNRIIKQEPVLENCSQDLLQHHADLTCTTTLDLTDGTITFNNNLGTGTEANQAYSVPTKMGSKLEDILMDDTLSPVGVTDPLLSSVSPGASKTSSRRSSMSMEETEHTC
TEAD-YAP inh: TEAD-YAP interaction inhibition | HEK-TIYL cells, TEAD-Gal4/YAP UAS-luciferase luminescence | inhibition, % at 9.12 µM | 640,000 compounds, 1.4% hits | AID 1259422; in the data active = inhibition above about 32%
MITF confirm: human MITF inhibition, confirmation; shares compounds with MITF inh; AlphaScreen MITF homodimerization, biotin/His-MITF beads; inhibition, % at 2.6 µM; 4,700 compounds, 16% hits; AID 1259372;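 active = inhibition above a cutoff derived from the DMSO control wells, cut at about 28% in these data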;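 also: inhibitors lower the bead chemiluminescence by keeping MITF from dimerizing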
AS interf ctr: optically interferes with AlphaScreen signal; inhibition, % at 2.6 µM; LysRS AlphaScreen counterscreen, signal interference, triplicate; shares compounds with MITF inh; 4,700 compounds, 7.6% hits;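 active = inhibition above a cutoff derived from the DMSO control wells, cut at about 30% in these data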
Large screens that a line does not name were inactive (follow-up assays come after a bar, where shown).

O=C(COc1ccc(Br)cc1)N1CCN(Cc2ccncc2)CC1	MITF inh 100.4 | MITF confirm inactive | AS interf ctr inactive
Cc1nc2ccc(I)cc2c(=O)n1-c1ccc(Cl)cc1	none
CC1=[N+](C)c2c(ccc3ccccc23)C1(C)C	TEAD-YAP inh 60
O=C(COc1ccccc1)N1CCN(Cc2cccc(Cl)c2)CC1	none
COc1cccc(-n2c(CN3CCC(C)CC3)nc3ccc([N+](=O)[O-])cc3c2=O)c1	none
COc1cccc(CN2CCN(C)CC2)c1OC	none
CCc1ccc(CN2CCN(Cc3ccc(CC)cc3)CC2)cc1	MITF inh 67 | MITF confirm inactive | AS interf ctr inactive
CCOc1ccccc1C1SCC(=O)Nc2c1c(=O)[nH]n2C1CCOC(C)(C)C1 (configuration not stated)	none
O=[N+]([O-])c1cccc(CN2CCN(c3ccc(F)cc3)CC2)c1	none
C1=C[C@H]2c3ccccc3N[C@@H](c3cccnc3)[C@H]2C1	none
Cc1ccccc1Cc1c(C(=O)NCc2ccon2)c(=O)cc(C)n1Cc1ccncc1	none
COc1ccc(Br)cc1CN1CCN(C(=O)COc2cccc(C)c2)CC1	MITF inh 58 | MITF confirm inactive | AS interf ctr inactive
C=CC[n+]1ccc(-c2cc[n+](CC=C)cc2)cc1	none
COc1ccc(OCC(=O)N2CCN(Cc3cccc(OC)c3)CC2)cc1	none
Cc1cc(=O)c(C(=O)NCCCn2ccnc2)c(CC2CCCC2)n1Cc1cccnc1	none
COc1ccc(CN2CCN(Cc3ccccc3C)CC2)cc1	MITF inh 75 | MITF confirm inactive | AS interf ctr inactive
CN1CCN(Cc2ccc(F)cc2F)CC1	none
Fc1ccc(CNCCc2c[nH]c3ccccc23)cc1	none
C1COCCOCCOCCOCCO1.C1COCCOCCOCCOCCO1.[Cl-].[Cs+].[O]=[Cr](=[O])=[O]	MITF inh 57 | MITF confirm inactive | AS interf ctr inactive
CC(C)N1CCN(Cc2ccc(F)cc2)CC1	MITF inh 55.4 | MITF confirm inactive | AS interf ctr inactive
O=C(COc1ccc(Br)cc1)N1CCN(Cc2ccc3c(c2)OCO3)CC1	MITF inh 63.9 | MITF confirm inactive | AS interf ctr inactive
Fc1cccc(CN2CCN(Cc3ccccc3F)CC2)c1	MITF inh 69.5 | MITF confirm inactive | AS interf ctr inactive
COCCn1nnnc1CN1CCC(n2nnc3cc(F)ccc32)CC1	none
Fc1ccc(CNCCc2c[nH]c3ccccc23)cc1F	MITF inh 54 | MITF confirm inactive | AS interf ctr inactive
COc1ccccc1OCC#CCN1CCCC(C)C1 (configuration not stated)	MITF inh 58.3 | MITF confirm inactive | AS interf ctr inactive
Cc1cccc(CN2CCN(Cc3cccc(F)c3)CC2)c1	MITF inh 76.2 | MITF confirm inactive | AS interf ctr inactive
COc1cccc(CN2CCN(C(=O)COc3cccc(C)c3)CC2)c1	MITF inh 57.3 | MITF confirm inactive | AS interf ctr inactive
COc1ccc(CCNCc2ccc(N(C)C)cc2)cc1	none
O=C1NC(=S)NC(=O)C1=Cc1ccc(-c2ccc(C(=O)O)cc2)o1	MITF inh 63
Nc1c([N+](=O)[O-])cc(C(F)(F)F)cc1[N+](=O)[O-]	none
COc1ccc(CN2CCN(C(=O)COc3ccc(Cl)cc3)CC2)cc1	MITF inh 58 | MITF confirm inactive | AS interf ctr inactive
CCOc1ccc(CN2CCN(Cc3ccc(F)cc3)CC2)cc1	MITF inh 61.1 | MITF confirm inactive | AS interf ctr inactive
CCC(C)N1CCN(Cc2ccc(OC)c(OC)c2OC)CC1 (configuration not stated)	MITF inh 69 | MITF confirm inactive | AS interf ctr inactive
CCOC(=O)C1C2NC(=S)N(c3ccccc3)C1(C)Oc1ccc(OC)cc12 (configuration not stated)	none
Cc1cccc(OCC(=O)N2CCN(Cc3ccc(Br)cc3)CC2)c1	MITF inh 70 | MITF confirm inactive | AS interf ctr inactive
COc1ccc(CN2CCN(Cc3ccccc3Br)CC2)cc1Br	MITF inh 75 | MITF confirm inactive | AS interf ctr inactive
COc1cc(N2CCOCC2)ccc1/C=C1\C(=O)NC(=O)N(Cc2cccs2)C1=O	none
C[C@]12CC[C@H](O)C[C@H]1CC[C@@H]1[C@@H]2CC[C@]2(C)[C@@H](C3=CC(=O)OC3)CC[C@]12O	none (no result: TEAD-YAP inh)
O=[N+]([O-])c1ccc(N2CCN(Cc3c(F)cccc3F)CC2)cc1	MITF inh 63 | MITF confirm inactive | AS interf ctr inactive
C[N+]1(C)CCC(OC(=O)C(c2ccccc2)c2ccccc2)CC1	none
CC(=O)c1ccc(N2CCN(Cc3cc(F)ccc3F)CC2)cc1	MITF inh 61 | MITF confirm inactive | AS interf ctr inactive
COc1ccc(OC)c(CN2CCN(C(C)C)CC2)c1	MITF inh 72 | MITF confirm inactive | AS interf ctr inactive
CN1CCN(CC#CCOc2ccc(Cl)cc2)CC1	MITF inh 53.9 | MITF confirm inactive | AS interf ctr inactive
CCOC(=O)C1=C(N)Oc2cc(C)n(CC)c(=O)c2C12C(=O)N(C)c1ccccc12 (configuration not stated)	none
O=C(Nc1ccc(Cl)cc1C(=O)c1ccccc1)c1cccc(Cl)c1	none
CC1(C)SC2C(N)C(=O)N2C1C(=O)O (configuration not stated)	none
O=C1NC(=O)N(Cc2ccco2)C(=O)/C1=C\c1ccc(-c2ccc(Cl)c(C(=O)O)c2)o1	none
Cc1ccccc1-n1c(C)nc2ccc(I)cc2c1=O	none
COc1ccccc1CN1CCN(C(=O)COc2cccc(C)c2)CC1	MITF inh 80.4 | MITF confirm inactive | AS interf ctr inactive
CCN1CCN(Cc2cc(F)ccc2F)CC1	MITF inh 62 | MITF confirm inactive | AS interf ctr inactive
CCOP(=O)(OCC)SCc1ccccc1	MITF inh 53 | MITF confirm inactive | AS interf ctr inactive
COc1ccc(CN2CCN(Cc3ccccc3)CC2)c(OC)c1	MITF inh 67 | MITF confirm inactive | AS interf ctr inactive
CN1CCN(Cc2c(F)cccc2F)CC1	MITF inh 62 | MITF confirm inactive | AS interf ctr inactive
CC(=O)c1ccc(N2CCN(Cc3cccc(C)c3)CC2)cc1	none
CP1(=S)Nc2cc(C(F)(F)F)ccc2-n2ccnc21 (configuration not stated)	none
CCC(C)N1CCN(Cc2ccc(F)cc2)CC1 (configuration not stated)	MITF inh 58.8 | MITF confirm inactive | AS interf ctr inactive
CCCCOc1ccc(C(=O)Nc2ccc(Br)cc2C(=O)c2ccccc2)cc1	none
CCc1ccc(CN2CCN(Cc3cccc(F)c3)CC2)cc1	MITF inh 74.7 | MITF confirm inactive | AS interf ctr inactive
CCc1ccc(CN2CCN(Cc3ccccc3C)CC2)cc1	MITF inh 65 | MITF confirm inactive | AS interf ctr inactive
Cc1cc(C(F)(F)F)nc(SCC(=O)Nc2ccc(Cl)cc2C(=O)c2ccccc2)n1	none
CCc1ccc(CN2CCN(Cc3ccc(Cl)cc3)CC2)cc1	MITF inh 76 | MITF confirm inactive | AS interf ctr inactive
CN(CC(=O)NC1CCCCC1)C(=O)Oc1ccccc1	none
CCC(C)N1CCN(Cc2ccc(Br)cc2)CC1 (configuration not stated)	MITF inh 70.5 | MITF confirm inactive | AS interf ctr inactive
